The values that follow come from ChEMBL document CHEMBL2218924, “A broad activity screen in support of a chemogenomic map for kinase signalling research and drug discovery” (Biochem J, 2013).

By residual activity is commonly meant the signal under treatment as a percentage of the control signal.

In the assay the target is Serine/threonine-protein kinase WNK3 (Homo sapiens) (UniProt Q9BYP7). The settings on record: at 10 µM.
Serine/threonine-protein kinase WNK3 (Homo sapiens), sequence (Q9BYP7 whole entry): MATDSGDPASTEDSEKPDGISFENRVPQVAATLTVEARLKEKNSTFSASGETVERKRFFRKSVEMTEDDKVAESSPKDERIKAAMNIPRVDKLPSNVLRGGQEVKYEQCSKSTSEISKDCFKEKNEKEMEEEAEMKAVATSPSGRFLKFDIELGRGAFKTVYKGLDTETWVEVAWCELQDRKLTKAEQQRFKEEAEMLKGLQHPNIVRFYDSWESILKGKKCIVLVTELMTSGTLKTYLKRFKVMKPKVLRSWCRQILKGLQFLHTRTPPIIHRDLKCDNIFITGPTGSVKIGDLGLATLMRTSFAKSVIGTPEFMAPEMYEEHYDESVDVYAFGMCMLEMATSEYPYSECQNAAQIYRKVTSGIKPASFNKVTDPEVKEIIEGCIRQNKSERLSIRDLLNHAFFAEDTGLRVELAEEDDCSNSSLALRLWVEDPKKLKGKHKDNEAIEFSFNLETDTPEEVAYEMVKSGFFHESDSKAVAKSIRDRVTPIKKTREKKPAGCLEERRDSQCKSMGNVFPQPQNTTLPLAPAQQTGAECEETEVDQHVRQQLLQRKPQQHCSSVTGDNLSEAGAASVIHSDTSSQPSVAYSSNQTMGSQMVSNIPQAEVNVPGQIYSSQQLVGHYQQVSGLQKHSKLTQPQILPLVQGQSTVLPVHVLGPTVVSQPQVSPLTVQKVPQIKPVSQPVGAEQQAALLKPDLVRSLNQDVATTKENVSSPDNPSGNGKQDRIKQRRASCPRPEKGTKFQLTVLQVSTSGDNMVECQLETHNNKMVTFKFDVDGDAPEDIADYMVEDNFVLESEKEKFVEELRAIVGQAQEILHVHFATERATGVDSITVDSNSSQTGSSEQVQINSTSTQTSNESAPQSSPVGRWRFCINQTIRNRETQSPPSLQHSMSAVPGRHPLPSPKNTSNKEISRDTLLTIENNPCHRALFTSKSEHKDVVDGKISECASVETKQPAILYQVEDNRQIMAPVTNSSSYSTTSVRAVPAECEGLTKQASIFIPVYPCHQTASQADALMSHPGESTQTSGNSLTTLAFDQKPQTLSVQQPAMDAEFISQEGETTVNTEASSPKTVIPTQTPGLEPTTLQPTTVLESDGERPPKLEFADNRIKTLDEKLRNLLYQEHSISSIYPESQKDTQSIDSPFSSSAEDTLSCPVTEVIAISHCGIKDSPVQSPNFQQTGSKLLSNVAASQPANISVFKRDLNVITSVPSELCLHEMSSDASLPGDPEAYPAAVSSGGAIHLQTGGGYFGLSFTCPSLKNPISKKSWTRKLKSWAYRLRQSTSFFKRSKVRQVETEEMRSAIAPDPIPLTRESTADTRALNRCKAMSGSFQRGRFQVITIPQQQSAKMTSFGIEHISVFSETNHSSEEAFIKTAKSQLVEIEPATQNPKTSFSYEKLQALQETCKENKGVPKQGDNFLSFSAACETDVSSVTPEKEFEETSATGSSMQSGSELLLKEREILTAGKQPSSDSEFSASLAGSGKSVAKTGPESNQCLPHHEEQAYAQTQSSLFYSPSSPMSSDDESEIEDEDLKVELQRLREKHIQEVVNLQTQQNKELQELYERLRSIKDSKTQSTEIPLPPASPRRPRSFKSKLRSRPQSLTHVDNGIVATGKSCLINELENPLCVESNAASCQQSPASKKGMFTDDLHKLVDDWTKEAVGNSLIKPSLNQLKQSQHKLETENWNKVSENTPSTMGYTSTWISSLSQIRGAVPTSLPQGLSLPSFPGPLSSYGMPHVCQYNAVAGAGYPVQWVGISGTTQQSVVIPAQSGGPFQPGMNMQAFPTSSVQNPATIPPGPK
`c1ccc(-c2n[nH]cc2-c2ccnc3ccccc23)nc1`: the residual activity worked out at 91%.

For the molecule `Cn1nc2c3c(cccc31)C(=O)c1ccccc1-2`, the residual activity came out at 67%.

Take `COc1ccc(CNc2nc(N(CCO)CCO)nc3c2ncn3C(C)C)cc1`: the residual activity is 93%. For the molecule `CO[C@@H]1[C@H](N(C)C(=O)c2ccccc2)C[C@H]2O[C@]1(C)n1c3ccccc3c3c4c(c5c6ccccc6n2c5c31)C(=O)NC4`, the residual activity was determined as 76%. Under `C[C@@H](N)[C@H]1CC[C@H](C(=O)Nc2ccncc2)CC1` stands 102%; under `Cc1cccc(-c2[nH]c(C(C)(C)C)nc2-c2ccc3c(c2)OCO3)n1`, 89%. Under `Cc1cc(Nc2nc(-c3ccccc3)nc3ccccc23)n[nH]1` stands 31%.

For `O=C1Nc2ccc(Br)cc2/C1=C\c1cc2c([nH]1)CCCC2`, the residual activity turned out to be 105%.

As to `Cc1cc2ncc(-c3ccccc3)nc2cc1C`, the residual activity was found to be 92%. Under `O=C1c2ccccc2-[n+]2ccc3c([nH]c4ccccc43)c21` stands 93%; under `Cc1ccc(S(=O)(=O)/C=C/C#N)cc1`, 98%; under `c1ccc2c(-c3ccncc3)c[nH]c2c1`, 96%.

For the molecule `Cc1cncc2cccc(S(=O)(=O)N3CCCN(C(=O)CN)C[C@H]3C)c12`, the residual activity is 92%.

Take `CO[C@H]1C[C@@H]2CC[C@@H](C)[C@@](O)(O2)C(=O)C(=O)N2CCCC[C@H]2C(=O)O[C@H]([C@H](C)C[C@@H]2CC[C@@H](O)[C@H](OC)C2)CC(=O)[C@H](C)/C=C(\C)[C@@H](O)[C@@H](OC)C(=O)[C@H](C)C[C@H](C)/C=C/C=C/C=C/1C`: the residual activity stood at 111%. Under `Nc1cccc(-c2cc3c(Oc4cccc(O)c4)ncnc3[nH]2)c1` stands 49%; under `COc1ccc(S(=O)(=O)N(CCO)c2ccccc2CN(C)C/C=C/c2ccc(Cl)cc2)cc1`, 88%. As for `O=C1Nc2ccccc2/C1=C1/Nc2ccccc2/C1=N\OCCC(O)CO` (stereo unspecified), the residual activity amounted to 50%.

On to `COc1cc2ncnc(Nc3ccc(NC(=O)c4ccccc4)cc3)c2cc1OC`, for which the residual activity was found to be 23%. Under `N#Cc1cnc2cnc(NCc3cccnc3)cc2c1Nc1ccc(F)c(Cl)c1` stands 87%; under `Ic1cccc(CSc2nnc(-c3ccncc3)o2)c1`, 89%. Take `O=C(Nc1cccc(Nc2cc(Nc3cccc(C(F)(F)F)c3)ncn2)c1)C1CC1`: the residual activity was 85%. For `O=[N+]([O-])c1ccc(-c2nc(-c3ccc(F)cc3)c(-c3ccncc3)[nH]2)cc1`, the residual activity turned out to be 98%.

For `N#CC(C#N)=C(N)/C(C#N)=C/c1ccc(O)cc1`, the residual activity was determined as 75%.

Turning to `O=Nc1c(-c2c(O)[nH]c3ccccc23)[nH]c2ccccc12`, the residual activity was 60%. For the molecule `O=C1Nc2cc(Br)ccc2/C1=C1/Nc2ccccc2/C1=N\O`, the residual activity amounted to 93%.

Turning to `COc1cc2ncc(-c3ccccc3)nc2cc1OC`, the residual activity stood at 95%.

On to `O=C1NC(=O)/C(=C/c2ccc3c(c2)OC(F)(F)O3)S1`, for which the residual activity came out at 98%. Under `CC(=O)c1ccc(N2CCOCC2)cc1O` stands 104%; under `Nc1n[nH]c2nnc(-c3c(-c4ccccc4)nn4ccccc34)cc12`, 86%; under `Nc1nc(Nc2ccc(S(N)(=O)=O)cc2)nn1C(=S)Nc1c(F)cccc1F`, 64%.

Consider `Cn1cnc2cc3c(Nc4cccc(Br)c4)ncnc3cc21`, for which the residual activity is 90%.
